This is part of a sample that, as a whole, favours compounds with a hit. Of some 83,000 tested, about 20% had one in any assay.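 Cells were grown in 96-well plates and exposed to the test compound at a single concentration for 48 hours; results are reported as percent growth, with values below 10 considered active.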 Calls of active or inactive are those of the source.
System: T-47D breast
Assay: NCI-60 one-dose screen, 48 h (100 = growth as untreated, 0 = no growth, -100 = all killed)
Conditions: 10 µM unless noted

| SMILES | growth |
| --- | --- |
| CN(c1cc2ncc(=O)[nH]c2cc1NC(N)=NCc1ccc(Cl)cc1)C1CCCCC1 | 47.6% (inactive) |
| O=C1/C(=C\c2ccc3nccnc3c2)SC(=S)N1CCc1ccc(O)cc1 | 50.4% (inactive) |
| Cc1ccc(C[P+](c2ccccc2)(c2ccccc2)c2ccccc2)cc1 | 1.57% (active) |
| COc1ccc(/C=N/C2=C(C#N)C(c3ccccc3)c3ccc4ccccc4c3O2)cc1 (stereo not given) | 46.7% (inactive) |
| COCCOc1cc2ncnc(N3CCN(c4cc(S(C)(=O)=O)c(C)cc4Cl)CC3)c2cc1OCCOC | 69.6% (inactive) |
| C#COc1cccc(Nc2c(C#N)cnc3ncc(NC(=O)CCl)cc23)c1 | 4.8% [6.25 µM] (active) |
| O=c1[nH]c(-c2ccccc2)nc2sc3cc(O)ccc3c12 | 93% (inactive) |
| CN1C(=O)/C(=C\c2nc([P+](c3ccccc3)(c3ccccc3)c3ccccc3)c(N3CCOCC3)o2)SC1=S | 79.4% (inactive) |
| CC(C)Cn1cnc2c(=O)[nH]c(N)nc21 | 85.3% (inactive) |
| CCSc1nc2scc(C)c2c(=O)[nH]1 | 101% (inactive) |
| NC(N)=NCCCCCNc1noc(Cc2c[nH]c3cc(Br)ccc23)n1 | 59.2% (inactive) |
| Cc1[nH]c(C(=O)Nc2ccccc2OC2CCNCC2)c(Cl)c1Cl | -4.05% (active) |
| O=C1NC(=O)C(Cc2ccc(OCc3ccc(-c4ccc(Cl)cc4Cl)cc3)cc2)S1 (stereo not given) | 16.1% (inactive) |
| Ic1ccc(OCCCCn2ccnc2)cc1 | 77.6% (inactive) |
| Cn1ccnc1C(=O)/C=C/c1ccc(CC(=O)Nc2cc(C(F)(F)F)cc(C(F)(F)F)c2)cc1 | 52.1% (inactive) |

From PubChem BioAssay (NCI)
